High-throughput results: PubChem BioAssay, The Scripps Research Institute Molecular Screening Center
Sampled rows, rich in hits. Any-hit rate of the full collection: about 1.1%.
OPRM1-OPRD1 inv = inverse agonists of human mu-delta opioid receptor heterodimerization; 0.21% of 340,000 active; AID 504357; inhibition, % at 9.3 µM; cell-based MOR-DOR heterodimer luminescence, inverse agonism; P35372+P41143; in the data active = inhibition above about 22%, passing the limit was not always enough;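 note: 0% = cells with DMSO and 100% = wells without cells with DMSO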
MOR-DOR ag = OPRM1-OPRD1 heterodimerization agonism. P35372+P41143. cells, luminescence. activation, % at 9.3 µM. 0.3% of 340,000 active. AID 504326; in the data active = activation above about 18%;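 note: 0% = vehicle-treated cells and 100% = reference agonist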
HTR5A inv ctr = inverse agonist of human HTR5A in OPRM1-OPRD1 counter-screen | HTR5A cell line, luminescence, inverse agonism | inhibition, % at 9.3 µM | 0.083% of 340,000 active | AID 504634; in the data active = inhibition mostly above about 23%, no sharp cut-off; inactive = mostly below about 18%;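 note: 0% = cells with DMSO and 100% = no-cell wells with DMSO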
Target sequence (P47898 whole entry, looked up): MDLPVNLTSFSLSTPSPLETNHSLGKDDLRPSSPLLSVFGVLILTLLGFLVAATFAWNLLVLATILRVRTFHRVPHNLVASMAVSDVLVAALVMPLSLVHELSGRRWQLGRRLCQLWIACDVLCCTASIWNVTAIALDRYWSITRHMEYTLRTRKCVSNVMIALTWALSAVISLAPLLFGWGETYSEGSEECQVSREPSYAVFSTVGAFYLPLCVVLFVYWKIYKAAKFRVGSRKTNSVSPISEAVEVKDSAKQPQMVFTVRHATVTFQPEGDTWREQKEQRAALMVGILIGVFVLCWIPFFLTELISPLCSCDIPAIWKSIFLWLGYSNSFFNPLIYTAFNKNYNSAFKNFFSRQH
HTR5A ag ctr = counter-screen for OPRM1-OPRD1 agonists: human HTR5A agonism. P47898. HTR5A agonist assay, luminescence, cell-based. activation, % at 9.3 µM. 0.61% of 340,000 active. AID 504692; in the data active = activation mostly above about 9.5%, no sharp cut-off; inactive = mostly below about 7.6%;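 note: 0% = cells with vehicle only and 100% = reference agonist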
OPRM1-D1 inv cf = OPRM1-OPRD1 heterodimer inverse agonism, confirmation. 20% of 580 active. shares compounds with OPRM1-OPRD1 inv. cells expressing OPRM1/OPRD1 heterodimer, luminescence. inhibition, % at 9.3 µM; in the data active = inhibition above about 32%;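 note: 0% = cells with DMSO and 100% = wells lacking cells with DMSO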
HTR5A inv count = HTR5A inverse agonism, opioid heterodimer counter-screen; shares compounds with OPRM1-OPRD1 inv; HTR5A-expressing cells, luminescence; inhibition, % at 9.3 µM; 580 tested, under 10 active; AID 504914; call rule not given here;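 note: 0% = cells with DMSO and 100% = no-cell wells with DMSO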
The depositor's hits bear a star; i = inactive; . = no result shown.

SMILES	OPRM1-OPRD1 inv	MOR-DOR ag	HTR5A inv ctr	HTR5A ag ctr	OPRM1-D1 inv cf	HTR5A inv count
Cc1cc(NC(=O)CSCC(=O)OCC(=O)c2cccc(Br)c2)no1	27*	-6	20	-8	-34	7
O=C(COc1cccc2ccccc12)Nc1cc(Cl)ccc1C(=O)O	14	-2	-27	7	.	.
CCOCCCNC(=O)CS(=O)(=O)Cc1nc(-c2cccc(OC)c2)oc1C	-3	1	20	-8	.	.
CSc1cccc(NC(=O)CSc2ccc(C)cc2)c1	-31	6	34	2	.	.
Cc1ccc2c(c1)C(=O)C(=O)N2Cc1ccc(F)cc1	39*	-7	5	-2	-28	-10
COc1cccc(-n2nc(C#N)c(Cl)cc2=O)c1	28*	-5	14	-5	-2	17
O=C(Cn1nnc2ccccc21)OCC(=O)c1ccc(Cl)c(Cl)c1	71*	-13	12	-3	-106	-23
O=C(COC(=O)c1cnccn1)c1ccc(Cl)c([N+](=O)[O-])c1	81*	-15	13	-6	-113	-46
CC(=O)c1ccc(NC(=O)CN2CCOCC2)cc1	5	-1	5	-1	.	.
O=C(OCC(=O)c1ccc(Cl)cc1Cl)c1cnccn1	40*	-5	11	-4	18	1
O=C(COC(=O)c1ccccc1F)c1ccc(-n2nncc2-c2ccco2)cc1	33*	-6	23	1	7	-7
O=C(COC(=O)c1cc2ccccc2oc1=O)c1cccc([N+](=O)[O-])c1	47*	-9	13	-2	46*	19
N#CC(=C=[N-])c1nc2ccccc2nc1-[n+]1cccc(NC(=O)c2ccccc2)c1	20	-4	12	4	.	.
COc1ccc(Cl)cc1C(=O)NCc1ccco1	14	-3	6	-2	.	.
O=S(=O)(c1ccccc1)c1nc(-c2ccco2)oc1NCCCn1ccnc1	12	-3	6	-2	.	.
COc1ccccc1NC(=O)C(Cc1ccc(Cl)cc1)c1nn[nH]n1 (stereo not drawn)	10	-2	6	1	.	.
CC1(C)CC(=O)C(=CN2CCN(C(=O)c3ccco3)CC2)C(=O)C1	5	-1	-21	11	.	.
COc1ccc(-c2nn(-c3ccccc3)cc2C(N)=O)cc1OC	16	-3	-2	-2	.	.
Cn1cccc1C(C#N)c1cccc(F)c1C#N (stereo not drawn)	37*	-7	15	-3	9	6
CC(=O)c1cccc(NC(=O)N2CCCCCC2)c1	4	-1	-36	2	.	.
COc1ccccc1C(=O)OCC(=O)c1cccc([N+](=O)[O-])c1	19	-4	8	-2	.	.
O=C1NC[C@@H](c2ccccc2)OC(=O)[C@@H](Cc2ccc(F)cc2)CC/C=C/C[C@@H]1CC(=O)N(CCO)Cc1ccccc1	34*	-6	10	-6	9	26
CN(c1ccccc1C(=O)Nc1ccc(S(=O)(=O)N2CCOCC2)cc1)S(=O)(=O)c1ccccc1	33*	-6	5	3	-3	-15
O=C1CS(=O)(=O)N(Cc2cccc(F)c2)c2ccc(Br)cc21	1	0	-38	14	.	.
CCCN1/C(=C2/SC(=S)N(CC)C2=O)C=Cc2ccccc21	14	-2	2	-3	.	.
SMILES	OPRM1-OPRD1 inv	MOR-DOR ag	HTR5A inv ctr	HTR5A ag ctr	OPRM1-D1 inv cf	HTR5A inv count
CCC1(c2ccccc2)C(=O)N=C(N)N(C#N)C1=O (stereo not drawn)	10	-2	-21	5	.	.
O=C(CC1(O)C(=O)Nc2ccccc21)c1ccccc1O (stereo not drawn)	50*	-9	-1	-5	24	7
Cc1cc(C(=O)NNC(=S)NC(C)c2ccccc2)c2ccccc2n1 (stereo not drawn)	34*	-6	-12	3	5	-13
COc1ccc(N(C(=O)c2snc(C(N)=O)c2N)C(C(=O)NC2CCCC2)c2cccs2)cc1OC (stereo not drawn)	-17	2	2	-1	.	.
COc1ccc(-c2nn(-c3ccccc3)cc2/C=N/NC(=O)c2cccc(S(=O)(=O)Nc3ccccc3Cl)c2)cc1	10	-2	-18	0	.	.
Cc1ccc(-c2csc(-c3c[nH]c4ccccc34)n2)c(C)c1	-4	1	18	-7	.	.
CCC1=C2CC[C@H]3C(=O)N(CC)C(=O)[C@H]3[C@H]2[C@@]2(Cc3ccccc3)C(=NCc3ccccc3)OC(=O)N2C1=O	17	-4	-26	3	.	.
CN(C)CCNCc1ccccc1OC1CCCC1	12	-2	15	2	.	.
CCN(CC)CCN(C(=O)CCS(=O)(=O)c1ccccc1)c1nc2cc(C)cc(C)c2s1	0	0	3	0	.	.
CCOC(=O)c1ccc(-n2c(N)c(C(=O)NCc3ccco3)sc2=S)cc1	30*	-5	11	-2	-290	-60
CCC1=NN2C(=N)/C(=C\c3ccc(OCCOc4ccccc4OC)cc3)C(=O)N=C2S1	12	-2	-35	-2	.	.
Fc1ccccc1NC(=S)NNc1ncc(C(F)(F)F)cc1Cl	44*	-8	16	-8	-59	-2
Cc1ccc(S(=O)(=O)N=Nc2c(O)[nH]c3ccccc23)cc1C	47*	-9	25	-2	-55	1
COc1ccc2c(c1)CC/C(=C/c1ccncc1)C2=O	2	0	-23	-3	.	.
CCn1cc(S(=O)(=O)Nc2cccnc2)cn1	37*	-7	7	-10	41*	-12
Cc1ccccc1OCCCN1C(=O)C(=O)c2cccc(C)c21	50*	-10	-8	3	i	-2
CCOC(=O)c1ccccc1OC(=O)NNc1ccccc1	37*	-7	22	-6	-18	-6
Cc1cccc(C)c1N=C1C(=O)Nc2ccccc21	46*	-9	28	-7	-26	-3
Cn1nnc(NC(=S)NC(=O)c2cccc3c(Br)cccc23)n1	33*	-6	18	-4	-4	-5
O=C1Nc2ccc(F)cc2C12Nc1ccccc1-c1nnc(SCc3ccccc3F)nc1O2 (stereo not drawn)	69*	-11	10	-4	72*	10
O=C(CC1(O)C(=O)N(Cc2ccccc2)c2ccccc21)c1ccncc1 (stereo not drawn)	40*	-8	22	-9	-152	-117
CCC(OC(=O)C(C)N1C(=O)C(=O)c2ccccc21)C(=O)Nc1ccccc1OC (stereo not drawn)	48*	-8	2	-4	10	4
CN(C)c1cc[n+](CC(=O)N2c3ccccc3Sc3ccccc32)cc1	6	-1	7	-4	.	.
Cc1cc(=O)oc2c(C)c(OCC(=O)NCCCN3CCCC3=O)ccc12	14	-3	5	3	.	.
COc1ccc(C[C@@H]2OC3(C=CC(=O)C=C3)O[C@H]2Cc2ccc(OC)cc2)cc1	39*	-7	9	-2	-20	-19
